TrxR1 inh – qHTS Assay for Inhibitors of Mammalian Selenoprotein Thioredoxin Reductase 1 (TrxR1): qHTS; Potency, µM (highest dose often 114 µM), for inactives: at the top dose activity change, negative = inhibition, most hits filed as inhibitors; 390,000 compounds, 1% hits; Thioredoxin reductase 1, cytoplasmic (Rattus norvegicus), O89049; recombinant rTrxR1, NADPH fluorescence consumption, selenite substrate; further: potency means the concentration at half of the fitted maximal effect; nearly all actives have a fitted effect of over 65% in size
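Rat TrxR1 (90 nM in the dispensed reagent) was pre-reduced with 400 uM NADPH for 5 min at room temperature, then incubated with compound for 15 min. After 400 uM selenite was added, NADPH fluorescence (Ex 340/Em 450 nm) was followed for 8 min.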
TrxR1 substrate – qHTS Assay for Substrates of Mammalian Selenoprotein Thioredoxin Reductase 1 (TrxR1): qHTS; Thioredoxin reductase 1, cytoplasmic (Rattus norvegicus), O89049; purified TrxR1 substrate turnover, NADPH consumption readout; Potency, µM (highest dose often 114 µM), without a hit: at the top dose activity change, negative = substrate turnover; 390,000 compounds, 0.01% hits; AID 588456, 2011; further: potency means the concentration at half of the fitted maximal effect; nearly all actives have a fitted effect of over 50% in size
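Rat TrxR1, dispensed at 90 nM, was prereduced with 400 uM NADPH (final) for 5 min at ~22 deg C, then incubated with compound 15 min before 400 uM selenite. A first-read NADPH fluorescence drop versus no-compound background flagged substrates.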
GALK inhibitor – qHTS Assay for Inhibitors of Human Galactokinase (GALK) | P51570 | Purified GALK, Kinase-Glo residual ATP luminescence | Potency, µM (highest dose often 57.5 µM), without a hit: at the top dose activity change, negative = inhibition, hits mostly inhibitors | 270,000 compounds, 0.007% hits | AID 1868, 2009; further: potency means the concentration at half of the fitted maximal effect
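Galactose (100 uM) and ATP (35 uM) were turned over by 5 nM GALK for 1 h at RT. Kinase-Glo Plus then converted the remaining ATP into a luminescent signal.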
PKM2 act – qHTS Assay for Activators of Human Muscle isoform 2 Pyruvate Kinase; Pyruvate kinase PKM (Homo sapiens), P14618; purified PKM2, Kinase-Glo ATP luminescence, activation; response scale: 0% is enzyme alone, no compound; Potency, µM (highest dose often 57.5 µM), for the others: at the top dose activation, most hits filed as activators; 260,000 compounds, 0.34% hits; further: potency means the concentration at half of the fitted maximal effect; nearly all actives have a fitted effect of over 55% in size
Target sequence (P14618 whole entry, looked up, canonical isoform): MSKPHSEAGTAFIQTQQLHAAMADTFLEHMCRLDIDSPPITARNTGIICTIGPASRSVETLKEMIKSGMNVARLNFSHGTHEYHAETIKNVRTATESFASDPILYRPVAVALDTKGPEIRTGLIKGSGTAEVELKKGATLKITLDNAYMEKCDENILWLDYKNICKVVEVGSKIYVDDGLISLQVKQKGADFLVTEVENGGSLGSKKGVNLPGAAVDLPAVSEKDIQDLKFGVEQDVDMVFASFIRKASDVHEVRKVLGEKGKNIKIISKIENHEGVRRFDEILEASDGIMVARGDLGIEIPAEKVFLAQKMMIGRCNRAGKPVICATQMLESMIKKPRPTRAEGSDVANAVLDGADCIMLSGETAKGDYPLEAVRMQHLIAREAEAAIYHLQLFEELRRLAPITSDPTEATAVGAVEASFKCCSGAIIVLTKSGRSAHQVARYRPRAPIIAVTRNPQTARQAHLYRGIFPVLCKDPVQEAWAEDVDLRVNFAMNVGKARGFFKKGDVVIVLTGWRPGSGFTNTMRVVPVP
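Purified hPK-M2 (>95%) run at intermediate activity with 0.1 mM ADP and 0.5 mM PEP in 50 mM imidazole pH 7.2, KCl, MgCl2; 1 h room temperature. ATP formed read by Kinase-Glo luminescence; normalized to uninhibited and no-enzyme controls.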
PI4K2A inh – qHTS for small molecular inhibitors of PI4K2A | purified PI4K2A, ADP-Glo luminescence, 1 h; active compounds read low | activity change, negative = inhibition, % at 76.9 µM | 420,000 compounds, 0.13% hits; in the data active means activity change below about -50%; inconclusive means mostly about -30% to -49%;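 further: -100% = wells without enzyme as full effect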
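ADP-Glo luminescence measured ADP generated by PI4K2A enzyme (4 ug/mL before mixing) with 1.2 mM PI substrate (pre-mix) and 300 microM ATP (pre-mix). Tris pH7.5 buffer with MgCl2, Triton X-100; 1 h reaction at ambient temperature.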
Active calls of the source: *; u = inconclusive; x = no result given; [ ] = remark or other dose. A selection: hits, their analogues and other compounds. The true share with any hit is near 1.2%. Unless noted, the call rests on the fitted dose curve; in most records, active means well fitted curve in the direction sought with a large enough effect; inconclusive means small, poorly fitted or top-dose-only effect, or another doubt; inactive means no such curve, though single readings can be large; an effect the other way counts as inactive or inconclusive. Unless noted, on the % scale 0 is the no-effect control and ±100 the full control effect.

SMILES	TrxR1 inh	TrxR1 substrate	GALK inhibitor	PKM2 act	PI4K2A inh
Cc1cc(NC(=O)c2cc(-c3ccccc3)on2)no1	-1%	-2%	-2%	-13%	4
Cc1[nH]c2ccccc2c1C(c1ccccn1)N1CCC(C(N)=O)CC1 (stereo unspecified)	1.6µM*	5%	2%	3%	-1
O=C(CCNc1ccc(Cc2ccncc2)cc1)c1ccc([N+](=O)[O-])cc1	16µM*	-22%[57.1 µM]	-2%	-22%	5
Cc1cc(C)n2nc3nc(N4CCCCC4)nc(-c4ccco4)c3c2n1	10µM*	3%[57.1 µM]	0%	6%	-23
CN(CCC#N)C(=O)COC(=O)c1c2c(nc3ccccc13)/C(=C\c1ccco1)CC2	u	0%	x	x	-52*
C=CCN1C(=O)[C@@H](CC(=O)N2CCCCC2)[C@]2(C(=O)OCC)CCCCC/C=C/12	x	x	x	x	3
CCOc1ccc2c(ccc(/C=C/c3cc(C)c4cccnc4c3O)[n+]2C)c1	54%[57.1 µM]	7%[11.4 µM]	x	x	-58*
CCOc1ccc2[nH]c(=O)c(CN(Cc3ccco3)Cc3nnnn3Cc3ccccc3)cc2c1	14µM*	23%	0%	5%	9
CCS(=O)(=O)N1CC(=O)N(c2cccc(C)c2C)C(C)(C(=O)NC2CCCCC2)C1 (stereo unspecified)	5%	-4%	x	x	-3
COC(=O)c1sc(N)c(C(=O)OC)c1Cn1ncc(Cl)c(Cl)c1=O	2.5µM*	1%[57.1 µM]	-1%	x	2
Nc1ccc2nc(-c3ccccc3)sc2c1	50%[57.1 µM]	215%[57.1 µM]	9%	-35%	-55*
Cc1ccc(CN(C)C(=O)c2ccc(S(=O)(=O)N(C)c3ccccc3)cc2)o1	u	-3%[57.1 µM]	x	x	-6
O=C(N/N=C/C(Cl)=C/c1ccc([N+](=O)[O-])cc1)C(=O)Nc1cccc(C(=O)O)c1	79µM*	-17%	-4%	13%	-17
COc1ccc(C(C)=O)cc1COC(=O)c1cc(C)oc1C	10µM*	-4%	5%	17%	-3
NC(=O)NC1N=C([O][Al])NC1=O (stereo unspecified)	x	x	x	x	2
O=C(c1ccc(S(=O)(=O)c2ccccc2Cl)c([N+](=O)[O-])c1)N1CCN(Cc2ccccc2)CC1	u	-3%	-1%	11µM*	-3
O=[N+]([O-])c1cccnc1S(=O)(=O)c1ccccc1	1.1µM*	1%	-7%	x	12
COc1ccc(NC(=O)c2cc([N+](=O)[O-])ccc2O)cc1	-20%	-20%	16%	-61%	-63*
Cc1cc(NS(=O)(=O)c2ccc(NC(=S)NC(=O)c3ccc(Br)cc3)cc2)no1	45µM*	6%	0%	1%	-4
C#CCSc1nc2ccccc2c(=O)n1CC=C	7%	0%	x	x	x
CC(CCC(=O)NN)C1CCC2C3CCC4CC(O)CCC4(C)C3CCC12C (stereo unspecified)	-9%	-15%	x	x	-2
O=C(CCNc1ccc(Br)cc1)c1cccc([N+](=O)[O-])c1	16µM*	-5%	-1%	0%	5
N#CC1=C(N)C2=CCCC[C@H]2[C@H](c2ccc(Br)cc2)C1(C#N)C#N	5µM*	3%	-1%	7.9µM*	-4
Cc1ccc(NC(=O)c2cc3c(=O)n(Cc4cccnc4)ccc3nc2C)cc1F	11%[57.1 µM]	-4%[57.1 µM]	x	x	-2
CCOc1ccc(OCC(=O)Nc2nccs2)cc1	8%[57.1 µM]	-2%[57.1 µM]	u	-83%	-86*
SMILES	TrxR1 inh	TrxR1 substrate	GALK inhibitor	PKM2 act	PI4K2A inh
Cc1ccc(NC(=O)Cn2nnc(C(=O)NCCc3ccccc3)c2N)cc1	25%	11%[2.29 µM]	x	x	-6
C#CCSc1nncn1C(=O)/C=C/c1ccccc1	22µM*	6%	x	0%	1
COC(=O)[C@@H]1C[C@@]2(O)[C@H](O)[C@H](O)[C@H](O)C[C@H]2N1Cc1c(F)cccc1Cl	x	x	x	6%	x
CCOc1ccc(-n2c(SCC(=O)Nc3ccccc3-c3ccccc3)nnc2-c2ccncc2)cc1	x	x	x	x	-4
COCCn1c(SCC(=O)c2ccc3c(c2)OCCO3)nnc1-c1ccoc1C	45µM*	-5%	-2%	-7%	1
Cc1cc(C)cc(NC(=O)O[C@@H]2CC[C@@]34CCCN3C(=O)CCC[C@H]4C2)c1	x	x	x	x	-3
CCOc1ccc(C2C(=O)N(C3CCCCCC3)CC(=O)N2Cc2ccccc2)cc1OC (stereo unspecified)	29%[57.1 µM]	3%[57.1 µM]	x	x	-7
O=C([C@@H]1CC=C[C@@H]2CCN(C3CC3)C(=O)[C@@H]21)N1CCOCC1	23%	8%	x	x	x
O=C(NNC(=S)NC(=O)c1ccc(Br)cc1)c1cccc([N+](=O)[O-])c1	u	-1%	3%	x	-4
COc1ccc(/C=C\c2onc(C)c2S(=O)(=O)N2CCC(C(=O)Nc3ccccc3OC)CC2)cc1	-7%	-2%	x	x	-6
O=C(O)c1cccc(Cn2c(Cl)c(/C=N/NC(=O)c3ccccc3)sc2=O)c1	-40%	-13%	-4%	2%	-9
C=CCNc1nnc(SC2CC(=O)N(c3ccc(OCCC)cc3)C2=O)s1 (stereo unspecified)	7.1µM*	-7%	1%	7%	3
CC(=C\C(=O)O)/C(=C/c1ccc(C)o1)C(=O)O	71µM*	-5%	x	u	-1
CC(C)C(=O)Nc1nnc(SCc2cc(=O)n3ccccc3n2)s1	-7%[57.1 µM]	-6%[57.1 µM]	x	x	2
C/C=C1\COC(C(=O)NCCN2CCOCC2)(C(F)(F)F)C=C1C=C(C)C (stereo unspecified)	10µM*	1%	x	x	x
Cc1c(CC(=O)N2CCN(C(=O)C3COc4ccccc4O3)CC2)c(=O)oc2cc(O)ccc12 (stereo unspecified)	89µM*	871%	6%	0%	-2
COc1ccc(C2c3ccc(O)cc3Oc3ncn(Cc4ccco4)c(=N)c32)cc1 (stereo unspecified)	50µM*	6%	0%	25%	0
CCOc1ccc(S(=O)(=O)NCC(c2ccco2)S(=O)(=O)c2ccc(F)cc2)cc1 (stereo unspecified)	11%[57.1 µM]	0%[57.1 µM]	x	x	-3
COC(=O)c1sccc1S(=O)(=O)N(CC(=O)NCc1ccc(F)cc1)c1ccccc1	-5%[57.1 µM]	-7%[57.1 µM]	x	x	0
CSc1ccccc1OCc1cc(C(=O)N(C)Cc2ccc(C)o2)no1	35µM*	1%	-2%	x	-1
O=C(COC(=O)/C=C/c1ccco1)Nc1cc(S(=O)(=O)N2CCOCC2)ccc1Cl	35µM*	-7%	x	x	0
CCCNC(=O)COC(=O)c1ccccc1C(=O)c1ccc(Cl)c([N+](=O)[O-])c1	50µM*	4%	3%	0%	7

High-throughput results deposited in PubChem BioAssay by National Center for Advancing Translational Sciences (NCATS).
